Calls of active or inactive are those of the source.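 The calls were made as follows: active = valid curve fit with half-effect dose at most 10 µM and total binding change across doses of 30 points or more; inactive = the rest.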
Assay: small GTPase nucleotide-binding inhibition, multiplex panel – biochemical, round 1 SAR, Mg buffer, multiplex flow cytometry, selectivity assay for Cdc42 probe extension project, SAR follow-up (AID 588477)
Details: GST-GTPase beads, Bodipy-GTP binding, Ras constitutively active; series mostly up to 100 µM

outcome, inactive:
NS(=O)(=O)c1ccc(N2N=C(c3ccccc3)CC2c2ccccc2)cc1 (stereo not drawn), O=C(C#Cc1ccccc1)c1cccc([N+](=O)[O-])c1, COc1ccc(C2CC(c3ccccc3)=NN2c2ccc(S(N)(=O)=O)cc2)cc1 (stereo not drawn)

Source: PubChem BioAssay AID588477 (NMMLSC, 2011)
